Hits are enriched below; roughly 9.2% of the tested compounds scored in any of these assays.
KDM4E inh – qHTS Assay for Inhibitors of Human Jumonji Domain Containing 2E (JMJD2E); Lysine-specific demethylase 4E (Homo sapiens), B2RXH2; JMJD2E catalytic domain, FDH-coupled NADH fluorescence (FDH is formaldehyde dehydrogenase); Potency, µM (titrated, usually from 57.1 µM), for the others: at the top dose activity change, negative = inhibition, usual class: inhibitors; 1.6% of 230,000 active; AID 2147, 2009;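 also: 0% = wells with enzyme and -100% = buffer wells without enzyme; nearly all actives have a fitted effect of over 50% in size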
Target sequence (B2RXH2 1-337 limits assumed): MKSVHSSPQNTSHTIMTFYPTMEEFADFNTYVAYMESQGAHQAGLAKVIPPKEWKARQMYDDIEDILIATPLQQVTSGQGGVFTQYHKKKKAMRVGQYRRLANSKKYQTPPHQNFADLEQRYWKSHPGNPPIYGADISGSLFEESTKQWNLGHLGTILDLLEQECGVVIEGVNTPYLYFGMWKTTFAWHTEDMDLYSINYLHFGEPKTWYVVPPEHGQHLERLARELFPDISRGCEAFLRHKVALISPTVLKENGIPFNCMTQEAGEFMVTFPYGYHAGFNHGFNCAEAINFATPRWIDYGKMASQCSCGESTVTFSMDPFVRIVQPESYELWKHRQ
HPGD block – qHTS Assay for Inhibitors of HPGD (15-Hydroxyprostaglandin Dehydrogenase); 15-hydroxyprostaglandin dehydrogenase [NAD(+)] (Homo sapiens), P15428; purified HPGD, NADH fluorescence kinetic, PGE2 substrate; Potency, µM, for inactives: at the highest dose activity change, negative = inhibition, usual class: inhibitors; 4.3% of 150,000 active; also: % is scaled to controls: 0 for no effect and ±100 for the full control effect
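NADH formation kinetics: reaction with 30 uM PGE2 and 1 mM NAD+ (final), 20 nM enzyme, Tris-HCl pH 8 with Tween 20, after 15 min compound preincubation at room temperature. Fluorescence change, last versus first of five reads.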
HttQ103 aggreg – qHTS Multiplex Assay to Identify Dual Action Probes in a Cell Model of Huntington: Aggregate Formation (GFP); PC12 HttQ103-GFP aggregates, Acumen cytometry, 40 h; AID 1688, 2009; 1.1% of 220,000 active; Potency, µM (highest dose often 46.1 µM), without a hit: at the highest dose activity change, negative = inhibition, actives largely listed as inhibitors; active = well fitted curve in the direction sought with a large enough effect; inconclusive = small, poorly fitted or top-dose-only effect, or another doubt; inactive = no such curve, though single readings can be large; an effect the other way counts as inactive or inconclusive; also: % is scaled to controls: 0 for no effect and ±100 for the full control effect; nearly all actives have a fitted effect of over 60% in size
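Aggregate formation scored by laser-scanning cytometer (488 excitation, 500–530 emission) in lysed PC12 cells expressing Q103-GFP after 100 nM tebufenozide induction; library tested in dose series, with ATPLite reagent added in the multiplex.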
HTT ATP protect – qHTS Multiplex Assay to Identify Dual Action Probes in a Cell Model of Huntington: Cytoprotection (ATP) | PC12 HTT-Q103 induced, cytoprotection, ATP luminescence, 40 h | AID 1471, 2008 | 0.14% of 230,000 active | Potency, µM (titrated, usually from 56.4 µM), without a hit: cytoprotection (ATP increase), actives largely listed as activators; active = well fitted curve in the direction sought with a large enough effect; inconclusive = small, poorly fitted or top-dose-only effect, or another doubt; inactive = no such curve, though single readings can be large; an effect the other way counts as inactive or inconclusive; also: % of control where 0% means no effect; nearly all actives have a fitted effect of over 45% in size
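Stable PC12 Q103-GFP cells in serum-supplemented, phenol red-free DMEM; induction by tebufenozide at 100 nM final; compound dose series; cell viability quantified luminescently from ATP.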
ALDH1A1 inh – qHTS Assay for Inhibitors of Aldehyde Dehydrogenase 1 (ALDH1A1). Potency, µM (highest dose often 75.3 µM), for inactives: at the highest dose activity, negative = inhibition, most hits filed as inhibitors. AID 1030, 2008. Aldehyde dehydrogenase 1A1 (Homo sapiens), P00352. Purified ALDH1A1, NADH fluorescence, propionaldehyde substrate. 7.3% of 220,000 active;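 also: plate controls were no enzyme wells and a reference inhibitor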
Target sequence (P00352 whole entry, looked up): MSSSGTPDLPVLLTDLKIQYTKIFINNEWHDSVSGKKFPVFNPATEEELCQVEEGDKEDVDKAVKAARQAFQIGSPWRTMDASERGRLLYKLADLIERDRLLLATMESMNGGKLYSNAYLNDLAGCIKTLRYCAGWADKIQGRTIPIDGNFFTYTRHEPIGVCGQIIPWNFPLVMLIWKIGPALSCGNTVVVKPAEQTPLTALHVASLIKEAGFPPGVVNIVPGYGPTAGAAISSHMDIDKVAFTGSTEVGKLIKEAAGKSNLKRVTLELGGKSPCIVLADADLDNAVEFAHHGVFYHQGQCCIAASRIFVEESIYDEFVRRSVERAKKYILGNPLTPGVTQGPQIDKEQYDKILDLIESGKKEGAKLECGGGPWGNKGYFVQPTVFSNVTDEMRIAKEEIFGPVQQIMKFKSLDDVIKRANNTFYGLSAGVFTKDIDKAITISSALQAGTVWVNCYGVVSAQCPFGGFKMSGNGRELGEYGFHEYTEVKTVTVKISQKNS
LMNA splice mod – qHTS Assay for Modulators of Lamin A Splicing | Potency, µM (doses to about 46.1 µM), inactives show at the top dose ratio change, negative = inhibition, usual class: inhibitors | HeLa LMNA splicing GFP/RFP minigene ratio, 48 h | 0.01% of 200,000 active; active = well fitted inhibition curve with a large enough effect in the signal ratio, with a control signal flat, not every such curve was filed as active; inconclusive = small, poorly fitted or top-dose-only effect, or effect the other way, or a change in a side signal; the % refers to the signal ratio; also: % is scaled to controls: 0 for no effect and ±100 for the full control effect
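S3 HeLa stable clones carrying a lamin A-EGFP splicing minigene plus DsRed2 were seeded at 600 cells/well in Opti-MEM with 2% FBS, pin-dosed and incubated 48 h at 37°C. Acumen cytometry (488 nm) gave the GFP/RFP total-intensity ratio.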
Starred values were filed as active, the others as inactive; i = inactive; ? = inconclusive; · = no result shown; ! = repeats disagree; [ ] = dose if it differs, or a comment. Unless noted, calls follow the shape of the dose curve; as a rule, active = well fitted inhibition curve with a large enough effect (not every such curve was filed as active); inconclusive = small, poorly fitted or top-dose-only effect, or another doubt; inactive = no such curve, though single readings can be large or run the other way. Potency is read from the fitted curve at half-maximal effect.

SMILES	KDM4E inh	HPGD block	HttQ103 aggreg	HTT ATP protect	ALDH1A1 inh	LMNA splice mod
CCN1C(=O)CC(N2CCN(c3ccc(C(=O)c4ccccc4)cc3)CC2)C1=O (centres undefined)	1.2%	22.4µM*	11.2µM*	-6.5%	?	?
CCC[C@@H]1O[C@@H]2C[C@@H]3[C@H]4CCC5=CC(=O)C=C[C@@]5(C)[C@H]4[C@H](O)C[C@@]3(C)[C@@]2(C(=O)CO)O1	-7.7%[25.5 µM]	-0.8%	-3.2%	-14.3%[40.3 µM]	-1.7%[20.9 µM]	10.0%
O=c1cc(-c2ccccc2O)oc2c(O)c(O)ccc12	11.2µM*	10µM*	·	-27.8%[1.9 µM]	2.51µM*	·
O=C(CSCCSCC(=O)c1ccco1)c1ccco1	-19.3%	?	9.5%	-3.4%[10 µM]	22.4µM*	9.7%
Cc1cccc2cc(CN(CC3CCCO3)C(c3nnnn3Cc3ccco3)C(C)C)c(=O)[nH]c12 (centres undefined)	0.6%	-0.5%	-12.1%	-47.7%	6.31µM*	?
Fc1ccccc1NC(=S)NNc1ncc(C(F)(F)F)cc1Cl	-7.0%	-25.3%	-79.6%	-4.2%	2.24µM*	-8.7%
COc1ccccc1C1(CCN=Cc2ccc(N(C)C)cc2)CCOC(C)(C)C1 (centres undefined)	8.5%	·	2.9%[9.22 µM]	-4.0%[10 µM]	·	·
Cc1csc(NC(=O)Cn2nc(C)c([N+](=O)[O-])c2C)n1	3.0%	·	5.6%	35.6%[10 µM]	0.1%	?
Cc1cccc(N(Cc2cc3ccccc3[nH]c2=O)C(=O)c2ccco2)c1C	-5.5%	-27.1%	-7.5%	14.0%	12.6µM*	-12.7%
CC(CSc1nnnn1-c1ccccc1)Cn1c(N2CCN(C)CC2)nc2c1c(=O)[nH]c(=O)n2C (centres undefined)	1.2%	·	1.6%	-14.4%	20µM*	?
Cc1cc(-c2ccc(N=Nc3ccc4c(S(=O)(=O)O)cc(S(=O)(=O)O)c(N)c4c3O)c(C)c2)ccc1N=Nc1ccc2c(S(=O)(=O)O)cc(S(=O)(=O)O)c(N)c2c1O	?	5.01µM*	-8.0%	26.3%	?	·
CCn1c(SCC(=O)N/N=C(\C)c2ccncc2)nnc1-c1ccc(C)cc1	-17.4%	·	19.7%[9.22 µM]	8.0%[10 µM]	20µM*	·
COCc1ccc(C(=O)NC(C)c2cnn(-c3ccccc3C)c2C)o1 (centres undefined)	-0.3%	·	14.9%[9.22 µM]	8.0%[10 µM]	-7.5%	?
CCc1ccc(S(=O)(=O)Nc2cccc(-c3ccc(N4CCOCC4)nn3)c2)cc1	·	·	·	·	·	-11.4%[46 µM]
Cc1onc(-c2ccccc2Cl)c1C(=O)N1CCN(C(=O)c2ccco2)CC1	-2.8%	-6.8%	?	-7.6%	22.4µM*	?
Cc1ccc(S(=O)(=O)N/N=C/c2cccc([N+](=O)[O-])c2)cc1	-14.5%	-3.4%	-4.5%	?	?	?
C=C1C(=O)[C@@]23[C@H](O)C[C@@H]4C(C)(C)CC[C@H](O)[C@]4(C)[C@@H]2C[C@H](O)[C@@H]1[C@H]3O	-1.6%	-14.6%	3.16µM*	·	-1.8%	?
O=C1COc2ccc(N3C(=O)C=CC3=O)cc2N1	0.5%	·	1.9%[9.22 µM]	-22.8%	6.31µM*	·
O=C(OCC(=O)N1CCc2ccccc21)c1ccccc1	-7.9%	-10.0%	2.5%	-2.2%[10 µM]	2.5%	-10.3%
S=C(Nc1cccc(Br)c1)c1ccccc1	-1.1%	12.6µM*	-10.5%	·	2.8%	?
O=C(C1CCN(S(=O)(=O)N2CCCCC2)CC1)N1CCCCC1	6.2%	20µM*	4.7%	·	?	4.6%
O=P(c1ccccc1)(c1ccccc1)C(O)c1ccncc1 (centres undefined)	?	-1.7%	23.4%	-7.2%[10 µM]	14.3%	-1.1%
CCc1cc(=O)oc2cc(C)cc(OC(=O)c3ccco3)c12	2.2%	0.4%	-31.9%	-22.5%[0.074 µM]	10µM*	-16.0%
O=S(=O)(c1ccc(Cl)s1)N1CCN(C/C=C/c2ccccc2)CC1	?	-15.2%	35.5µM*	-4.7%[10 µM]	?	3.0%
CCCN1CCOC(CC(=O)Nc2ccc([N+](=O)[O-])cc2)C1=O (centres undefined)	-1.6%	·	-9.0%	13.7%	8.91µM*	·
SMILES	KDM4E inh	HPGD block	HttQ103 aggreg	HTT ATP protect	ALDH1A1 inh	LMNA splice mod
O=C(CSc1nnc(Cn2nnc3ccccc32)o1)Nc1cccc(Cl)c1	11.2%	-3.8%	4.4%	17.5%	?	10.7%
c1ccc(OCCN2CCN(Cc3nc(-c4ccc5c(c4)OCO5)no3)CC2)cc1	1.7%	·	-3.4%	-20.5%	-8.9%	·
Cc1cc(S(=O)(=O)Nc2nc(CN3CCOCC3)nc3sc4c(c23)CCCC4)ccc1F	?	-7.9%	-16.6%	-12.6%[10 µM]	14.1µM*	-4.9%
Cc1nc2ccccn2c1C(=O)N=Nc1c(O)n(CCC(C)C)c2ccccc12	14.9%	-1.4%	35.5µM*	13.6%[10 µM]	?	-5.4%
Cc1ccc(C(=O)NNC(=O)CSc2n[nH]c(-c3cccnc3)n2)cc1	1.3%	·	25.6%	-61.6%	3.4%	?
COc1ccc(C(C[N+](=O)[O-])c2c(-c3ccccc3)cc3ccccn23)c(OC)c1 (centres undefined)	-6.0%	22.4µM*	?	17.9%	?	-20.6%
CC1CCN(C(c2ccc(N(C)C)cc2)c2nnnn2Cc2ccccc2)CC1 (centres undefined)	3.4%	-11.9%	-1.4%	-12.1%	8.91µM*	10.3%
COC(=O)c1c(NC(=S)Nc2ccc(CC(=O)O)cc2)sc(C)c1C	3.2%	-26.2%	9.5%	-0.7%[10 µM]	25.1µM*	8.6%
CC(=O)N1CCN(CC(=O)Nc2cc([N+](=O)[O-])ccc2Cl)CC1	-9.5%	·	1.8%	-46.7%[10 µM]	35.5µM*	·
Cn1c(=O)[nH]c(=O)c2c1nc(N1CCCCCC1)n2CCCSc1nnnn1-c1ccccc1	-1.7%	-27.7%	12.3%	37.2%[10 µM]	2.51µM*	4.0%
C=CC(C)n1c(Br)nc2c1c(=O)[nH]c(=O)n2C (centres undefined)	1.4%	2.3%	-3.2%	8.7%	9.3%	-6.5%
Cc1ccc(S(=O)(=O)N2CCN(CC(=O)N/N=C\c3ccc(O)c(O)c3)CC2)cc1	15.8µM*	·	24.0%[9.22 µM]	2.6%[10 µM]	·	·
CCn1c(SCC(=O)Nc2ccc(C)cc2)nc2nc3c(cc2c1=O)COC(C)(C)C3	-5.9%	·	11.3%[9.22 µM]	15.4%[10 µM]	?	·
O=C(CCC(=O)Nc1ccc(Br)cc1)N/N=C/c1cc([N+](=O)[O-])ccc1O	?	·	?	-39.0%	-11.6%	?
Cc1ccc(Cn2nc(C)c(/C=N/NC(=O)c3cccnc3)c2C)cc1	6.1%	·	6.7%	-7.4%	-1.7%	·
COc1ccc(CNC(=O)Cc2csc3nc(-c4ccc(F)cc4)cn23)cc1	·	·	·	·	·	6.7%[46 µM]
O=C(O)CC1SC(=Nc2ccccc2)N(c2ccccc2)C1=O (centres undefined)	1.8%	-5.9%	?	1.1%	-2.4%	14.7%
COC(=O)C1=C(C(=O)OC)[C@@H]2N(C)c3ccccc3[C@@]23C[C@@H](CO)N(C(=O)NCCBr)C3=N1	4.4%	·	1.2%[9.22 µM]	-7.7%[10 µM]	·	·
Cc1c2cnccc2c(C)c2c1c1ccccc1n2CCOC(=O)c1ccccc1	·	?	·	17.4%[10 µM]	-15.1%[13.5 µM]	·
O=C(CSc1cccc[n+]1[O-])Nc1ccccc1Oc1ccccc1	-8.2%	·	-6.1%	-18.0%	14.1µM*	·
CCCc1ccc(Oc2cn[nH]c2-c2ccc(O)c(C)c2O)cc1	-2.9%	17.8µM*	?	14.3%[10 µM]	4.9%	?
